± gives the standard deviation of the averaged measurements. About 6,500 targets were measured; listed, in parts, are those with the largest changes and a random draw of the rest.
Compound: Nc1ncnc2c1ncn2[C@@H]1O[C@H](COP(=O)(O)OP(=O)(O)OP(=O)(O)O)[C@@H](O)[C@H]1O [adenosine triphosphate]
Experiment: NP40-soluble protein abundance relative to vehicle (solubility fold change) (ratio); higher = more soluble protein in presence of ATP
Procedure, shortened: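 In three independent experiments, Jurkat crude lysate made by Dounce homogenisation was treated for 10 min at room temperature and then 3 min at 37 °C with eight concentrations ranging from 0.1 to 10 mM. It was then solubilised with 0.8% NP40 plus benzonase for 60 min at 4 °C and ultracentrifuged. The supernatant was TMT-labelled for LC-MS/MS, and each value is the fold change against the detergent-processed vehicle for the same replicate, using vsn-normalised intensities.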

Sequence of UniProt Q13523 (Q13523 whole entry, looked up): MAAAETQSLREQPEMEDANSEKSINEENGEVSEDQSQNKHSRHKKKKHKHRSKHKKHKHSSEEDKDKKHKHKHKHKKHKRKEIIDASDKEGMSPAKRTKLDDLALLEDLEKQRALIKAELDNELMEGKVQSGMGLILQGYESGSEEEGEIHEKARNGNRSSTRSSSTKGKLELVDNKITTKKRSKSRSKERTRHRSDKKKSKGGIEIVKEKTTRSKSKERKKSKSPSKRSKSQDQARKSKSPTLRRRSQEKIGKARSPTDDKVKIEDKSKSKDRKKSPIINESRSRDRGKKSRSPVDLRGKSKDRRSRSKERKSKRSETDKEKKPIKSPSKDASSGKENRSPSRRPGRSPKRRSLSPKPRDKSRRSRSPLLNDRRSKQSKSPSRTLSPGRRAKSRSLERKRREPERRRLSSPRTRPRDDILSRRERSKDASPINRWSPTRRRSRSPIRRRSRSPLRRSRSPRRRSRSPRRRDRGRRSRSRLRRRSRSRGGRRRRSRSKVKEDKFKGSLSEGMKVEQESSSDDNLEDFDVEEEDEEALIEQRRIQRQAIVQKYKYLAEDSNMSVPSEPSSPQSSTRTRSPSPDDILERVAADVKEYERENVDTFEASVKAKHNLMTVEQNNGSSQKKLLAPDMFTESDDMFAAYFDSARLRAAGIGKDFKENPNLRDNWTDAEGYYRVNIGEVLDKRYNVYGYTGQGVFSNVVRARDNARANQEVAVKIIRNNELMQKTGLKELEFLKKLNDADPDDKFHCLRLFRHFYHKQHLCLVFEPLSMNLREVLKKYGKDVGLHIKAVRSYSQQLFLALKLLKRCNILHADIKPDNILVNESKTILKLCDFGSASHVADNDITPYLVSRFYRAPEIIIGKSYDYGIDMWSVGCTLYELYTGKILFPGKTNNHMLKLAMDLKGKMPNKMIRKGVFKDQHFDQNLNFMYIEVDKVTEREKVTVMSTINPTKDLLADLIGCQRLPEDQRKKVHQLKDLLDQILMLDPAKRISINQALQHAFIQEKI
Sequence of UniProt Q13045 (Q13045 whole entry): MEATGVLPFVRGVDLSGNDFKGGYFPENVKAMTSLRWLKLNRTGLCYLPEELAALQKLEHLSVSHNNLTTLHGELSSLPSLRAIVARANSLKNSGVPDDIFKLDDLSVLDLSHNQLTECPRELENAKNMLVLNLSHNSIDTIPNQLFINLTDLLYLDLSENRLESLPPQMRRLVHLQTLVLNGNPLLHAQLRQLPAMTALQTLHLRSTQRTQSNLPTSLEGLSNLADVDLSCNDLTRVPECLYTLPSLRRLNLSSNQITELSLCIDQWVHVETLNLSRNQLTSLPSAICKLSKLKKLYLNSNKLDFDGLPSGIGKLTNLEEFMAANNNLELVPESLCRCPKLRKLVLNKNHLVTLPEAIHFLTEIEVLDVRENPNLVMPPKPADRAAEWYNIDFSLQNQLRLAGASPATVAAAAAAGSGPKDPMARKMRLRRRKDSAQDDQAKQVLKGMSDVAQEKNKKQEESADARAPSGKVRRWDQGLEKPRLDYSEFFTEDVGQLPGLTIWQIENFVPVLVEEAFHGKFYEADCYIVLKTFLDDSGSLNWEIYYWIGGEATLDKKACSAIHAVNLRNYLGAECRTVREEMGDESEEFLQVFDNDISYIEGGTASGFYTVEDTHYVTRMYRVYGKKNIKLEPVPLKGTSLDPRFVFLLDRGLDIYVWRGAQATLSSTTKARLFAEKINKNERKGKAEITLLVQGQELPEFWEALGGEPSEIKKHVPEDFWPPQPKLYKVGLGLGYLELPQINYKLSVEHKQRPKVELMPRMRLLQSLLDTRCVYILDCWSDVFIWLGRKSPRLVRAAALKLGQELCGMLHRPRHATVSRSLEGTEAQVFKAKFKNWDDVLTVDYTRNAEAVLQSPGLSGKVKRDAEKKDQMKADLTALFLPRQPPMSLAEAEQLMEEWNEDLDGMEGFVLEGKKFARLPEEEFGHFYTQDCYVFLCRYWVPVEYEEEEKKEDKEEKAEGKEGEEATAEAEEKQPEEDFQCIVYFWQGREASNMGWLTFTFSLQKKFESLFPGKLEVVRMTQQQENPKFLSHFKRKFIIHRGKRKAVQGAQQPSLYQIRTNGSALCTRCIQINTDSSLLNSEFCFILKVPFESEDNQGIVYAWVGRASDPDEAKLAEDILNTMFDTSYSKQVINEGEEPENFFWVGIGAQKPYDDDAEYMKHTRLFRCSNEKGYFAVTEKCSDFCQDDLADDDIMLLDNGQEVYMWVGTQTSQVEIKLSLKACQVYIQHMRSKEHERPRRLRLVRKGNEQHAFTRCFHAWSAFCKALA
Sequence of UniProt Q2NKX8 (Q2NKX8 whole entry): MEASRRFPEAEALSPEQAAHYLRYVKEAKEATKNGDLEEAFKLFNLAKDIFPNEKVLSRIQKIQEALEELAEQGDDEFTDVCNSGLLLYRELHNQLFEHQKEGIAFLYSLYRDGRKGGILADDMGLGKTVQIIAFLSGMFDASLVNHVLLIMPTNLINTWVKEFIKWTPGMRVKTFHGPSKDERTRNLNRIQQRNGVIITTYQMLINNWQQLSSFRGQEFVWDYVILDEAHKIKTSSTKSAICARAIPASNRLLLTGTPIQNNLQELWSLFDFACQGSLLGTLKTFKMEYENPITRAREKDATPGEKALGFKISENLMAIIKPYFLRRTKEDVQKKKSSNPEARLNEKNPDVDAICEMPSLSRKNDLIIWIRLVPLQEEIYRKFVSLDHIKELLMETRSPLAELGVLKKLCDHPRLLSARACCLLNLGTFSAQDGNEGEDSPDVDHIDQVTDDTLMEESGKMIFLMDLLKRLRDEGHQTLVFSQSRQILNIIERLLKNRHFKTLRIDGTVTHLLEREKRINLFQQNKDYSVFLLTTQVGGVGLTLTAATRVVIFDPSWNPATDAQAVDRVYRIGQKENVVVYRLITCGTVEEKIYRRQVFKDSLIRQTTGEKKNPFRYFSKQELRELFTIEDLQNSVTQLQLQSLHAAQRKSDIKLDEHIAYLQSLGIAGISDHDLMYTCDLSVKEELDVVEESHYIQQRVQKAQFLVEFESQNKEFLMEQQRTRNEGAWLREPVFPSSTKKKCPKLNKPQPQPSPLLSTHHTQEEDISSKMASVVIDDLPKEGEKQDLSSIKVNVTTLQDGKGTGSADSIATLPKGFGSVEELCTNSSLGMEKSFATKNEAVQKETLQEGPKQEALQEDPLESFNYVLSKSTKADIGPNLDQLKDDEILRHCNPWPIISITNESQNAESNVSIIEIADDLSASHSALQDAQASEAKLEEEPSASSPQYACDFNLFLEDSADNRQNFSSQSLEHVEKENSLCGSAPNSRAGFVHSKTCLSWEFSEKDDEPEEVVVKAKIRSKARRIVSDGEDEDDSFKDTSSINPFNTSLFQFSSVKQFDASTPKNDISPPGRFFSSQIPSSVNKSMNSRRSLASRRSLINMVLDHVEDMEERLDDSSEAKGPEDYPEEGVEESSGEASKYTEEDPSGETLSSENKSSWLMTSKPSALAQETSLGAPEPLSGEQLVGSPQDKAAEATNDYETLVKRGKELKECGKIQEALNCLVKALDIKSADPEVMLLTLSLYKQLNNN
Sequence of UniProt Q8N183 (Q8N183 whole entry): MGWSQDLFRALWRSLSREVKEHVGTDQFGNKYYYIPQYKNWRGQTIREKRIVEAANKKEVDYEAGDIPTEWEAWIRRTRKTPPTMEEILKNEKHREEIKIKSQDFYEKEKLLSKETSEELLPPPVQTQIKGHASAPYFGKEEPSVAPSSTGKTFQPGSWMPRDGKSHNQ
Sequence of UniProt Q8NG08 (Q8NG08 whole entry, one chain of several): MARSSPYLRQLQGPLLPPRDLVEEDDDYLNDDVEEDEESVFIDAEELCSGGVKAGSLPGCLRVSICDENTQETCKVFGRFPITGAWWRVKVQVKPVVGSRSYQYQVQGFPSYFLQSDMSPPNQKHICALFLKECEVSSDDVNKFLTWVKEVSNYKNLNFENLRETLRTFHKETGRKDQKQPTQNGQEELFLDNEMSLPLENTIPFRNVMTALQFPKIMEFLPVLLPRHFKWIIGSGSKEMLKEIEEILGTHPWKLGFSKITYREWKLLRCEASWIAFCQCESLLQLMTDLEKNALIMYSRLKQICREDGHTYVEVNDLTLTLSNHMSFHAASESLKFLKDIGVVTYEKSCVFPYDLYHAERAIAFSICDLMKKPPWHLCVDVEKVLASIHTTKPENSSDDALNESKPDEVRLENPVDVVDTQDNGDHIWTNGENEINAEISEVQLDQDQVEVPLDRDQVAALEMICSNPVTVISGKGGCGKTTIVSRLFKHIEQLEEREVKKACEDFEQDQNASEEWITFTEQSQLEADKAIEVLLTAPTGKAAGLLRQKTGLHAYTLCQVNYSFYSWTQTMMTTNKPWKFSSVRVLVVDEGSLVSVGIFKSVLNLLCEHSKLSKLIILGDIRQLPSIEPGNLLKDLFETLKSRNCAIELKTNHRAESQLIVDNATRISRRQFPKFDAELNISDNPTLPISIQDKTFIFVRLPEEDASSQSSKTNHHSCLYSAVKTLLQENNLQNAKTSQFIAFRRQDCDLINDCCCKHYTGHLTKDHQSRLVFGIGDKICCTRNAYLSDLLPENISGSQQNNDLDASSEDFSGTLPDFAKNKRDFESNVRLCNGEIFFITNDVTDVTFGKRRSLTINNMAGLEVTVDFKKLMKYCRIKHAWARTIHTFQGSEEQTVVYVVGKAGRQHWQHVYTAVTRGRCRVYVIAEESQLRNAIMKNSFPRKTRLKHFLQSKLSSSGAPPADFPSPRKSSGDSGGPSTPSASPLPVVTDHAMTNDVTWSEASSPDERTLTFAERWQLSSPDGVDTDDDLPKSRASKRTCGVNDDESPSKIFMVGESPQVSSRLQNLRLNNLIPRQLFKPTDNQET
Sequence of UniProt Q14011 (Q14011 whole entry): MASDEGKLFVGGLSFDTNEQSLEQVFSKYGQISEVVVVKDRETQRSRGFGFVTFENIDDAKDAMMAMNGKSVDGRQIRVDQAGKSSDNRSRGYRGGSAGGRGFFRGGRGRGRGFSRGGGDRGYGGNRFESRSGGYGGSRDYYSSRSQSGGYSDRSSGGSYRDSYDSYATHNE

Target	NP40-soluble protein abundance (concentration: 1mM)	NP40-soluble protein abundance (concentration: 2mM)	NP40-soluble protein abundance (concentration: 4mM)	NP40-soluble protein abundance (concentration: 6mM)	NP40-soluble protein abundance (concentration: 8mM)	NP40-soluble protein abundance (concentration: 10mM)
UniProt Q86U06|Q86U06-2|Q86U06-4|Q86U06-5|G3XAP0	1.5 ± 0.41	1.53 ± 0.31	1.48 ± 0.33	1.76 ± 0.46	1.56 ± 0.41	1.46 ± 0.49
TYSND1 (UniProt Q2T9J0)	0.977 ± 0.047	0.983 ± 0.058	0.995 ± 0.042	0.947 ± 0.013	0.974 ± 0.032	0.96 ± 0.076
UniProt Q16630|Q16630-2	2.36 ± 0.24	2.68 ± 0.27	2.89 ± 0.3	3.09 ± 0.32	3.03 ± 0.2	3.05 ± 0.28
UniProt Q8NC60	0.967 ± 0.17	0.876 ± 0.13	0.889 ± 0.13	0.876 ± 0.2	0.945 ± 0.15	0.942 ± 0.14
UniProt Q13795|Q13795-3	0.95 ± 0.024	0.961 ± 0.015	0.932 ± 0.025	0.962 ± 0.046	0.9416 ± 0.0073	0.945 ± 0.039
UniProt Q8TDY2|Q8TDY2-2	1.04 ± 0.056	1.02 ± 0.044	1.03 ± 0.038	1.04 ± 0.042	1.01 ± 0.041	1.04 ± 0.038
CEP135 (UniProt Q66GS9)	0.983 ± 0.041	0.966 ± 0.026	0.964 ± 0.038	0.956 ± 0.036	0.972 ± 0.029	0.989 ± 0.047
UniProt Q8N684|Q8N684-2|Q8N684-3	1.51 ± 0.076	1.61 ± 0.016	1.75 ± 0.065	1.81 ± 0.081	1.82 ± 0.055	1.83 ± 0.032
UniProt Q4G0J3|Q4G0J3-3	1.17 ± 0.046	1.22 ± 0.047	1.36 ± 0.021	1.507 ± 0.0071	1.56 ± 0.049	1.71 ± 0.018
UniProt Q8TEB1|Q8TEB1-2	0.948 ± 0.093	0.977 ± 0.06	0.961 ± 0.079	0.956 ± 0.054	0.942 ± 0.066	0.918 ± 0.078
UniProt Q13761|Q13761-2	1.07 ± 0.2	1.18 ± 0.35	1.18 ± 0.3	1.19 ± 0.31	1.13 ± 0.23	1.18 ± 0.13
UniProt Q6PK18|Q6PK18-2	1.06 ± 0.02	1.06 ± 0.061	0.955 ± 0.045	1.03 ± 0.074	1.09 ± 0.15	1.04 ± 0.024
UniProt Q8NG08|F5H1I4	1.05 ± 0.18	1.06 ± 0.12	1.09 ± 0.16	0.955 ± 0.13	0.984 ± 0.066	1.01 ± 0.1
UniProt Q641Q2|F8W7U3|Q641Q2-2	0.968 ± 0.057	0.9815 ± 0.0096	0.938 ± 0.033	0.94 ± 0.094	0.895 ± 0.05	0.896 ± 0.047
UniProt Q15397	1.28 ± 0.054	1.39 ± 0.058	1.53 ± 0.073	1.6 ± 0.13	1.7 ± 0.042	1.96 ± 0.12
CIRBP (UniProt Q14011)	0.999 ± 0.062	1.02 ± 0.029	1.04 ± 0.033	1.1 ± 0.061	1.09 ± 0.051	1.1 ± 0.025
RNF20 (UniProt Q5VTR2)	0.962 ± 0.05	0.961 ± 0.02	0.935 ± 0.024	0.997 ± 0.041	0.935 ± 0.019	0.933 ± 0.017
CUL4A (UniProt Q13619)	0.99 ± 0.13	0.955 ± 0.08	0.918 ± 0.08	0.89 ± 0.098	0.963 ± 0.047	0.94 ± 0.047
ZC3H12A (UniProt Q5D1E8)	0.982 ± 0.088	1.05 ± 0.089	0.988 ± 0.11	1.02 ± 0.085	1.02 ± 0.084	0.943 ± 0.11
LYPLAL1 (UniProt Q5VWZ2)	0.942 ± 0.077	0.936 ± 0.066	0.892 ± 0.048	0.879 ± 0.12	0.883 ± 0.03	0.904 ± 0.057

Target	NP40-soluble protein abundance (concentration: 1mM)	NP40-soluble protein abundance (concentration: 2mM)	NP40-soluble protein abundance (concentration: 4mM)	NP40-soluble protein abundance (concentration: 6mM)	NP40-soluble protein abundance (concentration: 8mM)	NP40-soluble protein abundance (concentration: 10mM)
UniProt Q53GS7|Q53GS7-2	1.18 ± 0.079	1.19 ± 0.12	1.39 ± 0.24	1.54 ± 0.24	1.52 ± 0.2	1.71 ± 0.23
SMC5 (UniProt Q8IY18)	1.02 ± 0.026	1.02 ± 0.013	1.02 ± 0.02	1.04 ± 0.02	1.04 ± 0.016	1.04 ± 0.017
UniProt Q8NCU8-2	0.876 ± 0.17	0.822 ± 0.086	0.826 ± 0.14	0.769 ± 0.068	0.883 ± 0.12	0.752 ± 0.038
UniProt Q8NCA5|Q8NCA5-2	1.01 ± 0.056	1.14 ± 0.15	1.18 ± 0.12	1.26 ± 0.14	1.41 ± 0.14	1.64 ± 0.23
NDUFAF2 (UniProt Q8N183)	0.927 ± 0.11	0.916 ± 0.046	0.934 ± 0.093	0.906 ± 0.046	0.959 ± 0.062	0.848 ± 0.12
UniProt Q13057|Q13057-2	1.01 ± 0.061	1.02 ± 0.072	1.02 ± 0.086	0.962 ± 0.094	1.04 ± 0.095	1.02 ± 0.075
ERCC6L (UniProt Q2NKX8)	0.999 ± 0.024	0.986 ± 0.026	0.971 ± 0.024	0.999 ± 0.033	0.966 ± 0.0079	0.978 ± 0.017
ZCCHC7 (UniProt Q8N3Z6)	1.02 ± 0.19	1.2 ± 0.026	1.34 ± 0.021	1.48 ± 0.018	1.51 ± 0.15	1.79 ± 0.044
UniProt Q13438|Q13438-7	0.953 ± 0.036	0.953 ± 0.049	0.94 ± 0.056	0.99 ± 0.069	0.939 ± 0.031	0.952 ± 0.045
UniProt Q5JUR7	1 ± 0.077	1.07 ± 0.12	1.04 ± 0.029	1.02 ± 0.13	1.05 ± 0.087	1.06 ± 0.062
UniProt Q86VR2	0.91 ± 0.084	0.941 ± 0.088	0.925 ± 0.11	0.869 ± 0.037	0.906 ± 0.064	0.943 ± 0.052
Q5QPA5|Q9NVS2|Q9NVS2-2 (UniProt Q9NVS2)	1.07 ± 0.12	0.926 ± 0.14	0.879 ± 0.17	0.946 ± 0.39	0.887 ± 0.24	0.818 ± 0.2
UniProt Q86Y56	0.992 ± 0.076	0.985 ± 0.067	0.954 ± 0.036	0.917 ± 0.082	0.937 ± 0.046	0.976 ± 0.052
UniProt Q16611|Q16611-2	1.01 ± 0.036	0.985 ± 0.023	1.02 ± 0.09	1.05 ± 0.045	0.997 ± 0.077	0.993 ± 0.087
URB2 (UniProt Q14146)	1.21 ± 0.1	1.36 ± 0.15	1.61 ± 0.058	1.68 ± 0.11	2.04 ± 0.16	2.19 ± 0.46
UniProt Q13045|Q13045-2	1.01 ± 0.039	0.985 ± 0.042	0.974 ± 0.03	0.949 ± 0.058	0.976 ± 0.026	0.968 ± 0.051
UniProt Q86X95	0.964 ± 0.013	0.935 ± 0.061	0.9643 ± 0.008	0.949 ± 0.026	0.935 ± 0.0096	0.913 ± 0.02
UniProt Q6KCM7-2|Q6KCM7-3|Q6KCM7|Q6KCM7-4|Q6KCM7-5	0.871 ± 0.048	0.884 ± 0.061	0.831 ± 0.012	0.758 ± 0.085	0.868 ± 0.039	0.894 ± 0.026
UniProt Q13642-1|Q13642-4|Q13642-5	0.979 ± 0.17	0.968 ± 0.11	0.956 ± 0.098	0.926 ± 0.091	0.979 ± 0.12	0.983 ± 0.064
UniProt Q7Z5G4|Q7Z5G4-3	0.928 ± 0.02	0.914 ± 0.015	0.902 ± 0.019	0.885 ± 0.046	0.878 ± 0.014	0.897 ± 0.032

Target	NP40-soluble protein abundance (concentration: 1mM)	NP40-soluble protein abundance (concentration: 2mM)	NP40-soluble protein abundance (concentration: 4mM)	NP40-soluble protein abundance (concentration: 6mM)	NP40-soluble protein abundance (concentration: 8mM)	NP40-soluble protein abundance (concentration: 10mM)
TRIM14 (UniProt Q14142)	1.08 ± 0.044	1.05 ± 0.037	1.13 ± 0.088	1.1 ± 0.083	1.17 ± 0.067	1.27 ± 0.2
UniProt Q14155-1	1 ± 0.011	0.9849 ± 0.0056	0.97 ± 0.013	1.02 ± 0.05	0.976 ± 0.024	0.962 ± 0.034
PDCD7 (UniProt Q8N8D1)	1.22 ± 0.14	1.24 ± 0.058	1.48 ± 0.099	1.48 ± 0.024	1.49 ± 0.13	1.76 ± 0.16
UniProt Q86UT6|Q86UT6-2	1.03 ± 0.027	1.081 ± 0.0018	0.99 ± 0.06	1.01 ± 0.18	1.02 ± 0.14	1.03 ± 0.12
UniProt Q15906|Q15906-2	1.13 ± 0.12	1.13 ± 0.092	1.22 ± 0.12	1.27 ± 0.23	1.24 ± 0.12	1.26 ± 0.13
UniProt Q13243	1.5 ± 0.12	1.63 ± 0.088	1.76 ± 0.12	1.95 ± 0.11	1.92 ± 0.13	1.98 ± 0.07
UniProt Q3KQU3|Q3KQU3-4	1.08 ± 0.1	1.03 ± 0.11	1.09 ± 0.13	1.13 ± 0.26	1.1 ± 0.16	1.14 ± 0.13
UniProt Q7Z5K2|Q7Z5K2-3	1.02 ± 0.011	0.995 ± 0.018	0.993 ± 0.011	1.01 ± 0.026	1.014 ± 0.0065	0.987 ± 0.029
MDC1 (UniProt Q14676)	1.45 ± 0.11	1.57 ± 0.11	1.74 ± 0.13	1.89 ± 0.18	1.88 ± 0.13	1.99 ± 0.15
PRPF4B (UniProt Q13523)	1.29 ± 0.015	1.329 ± 0.011	1.46 ± 0.018	1.6 ± 0.061	1.68 ± 0.041	1.8 ± 0.022
UniProt Q7Z2T5	1.09 ± 0.05	1.16 ± 0.051	1.27 ± 0.013	1.39 ± 0.023	1.55 ± 0.018	1.69 ± 0.051
UniProt Q8IWZ8	1.03 ± 0.036	1.05 ± 0.037	1.08 ± 0.034	1.11 ± 0.068	1.11 ± 0.051	1.09 ± 0.037
UniProt Q4FZB7	0.985 ± 0.15	1.1 ± 0.23	1.07 ± 0.11	1.01 ± 0.16	1.01 ± 0.029	0.983 ± 0.065
UniProt Q5T280	1.03 ± 0.085	1.08 ± 0.077	1.23 ± 0.12	1.47 ± 0.17	1.52 ± 0.21	1.83 ± 0.22
UniProt Q6Y7W6|Q6Y7W6-4|Q6Y7W6-5	1.05 ± 0.076	1.08 ± 0.05	1.1 ± 0.051	1.18 ± 0.068	1.12 ± 0.029	1.16 ± 0.045
UniProt Q8N6N3|Q8N6N3-2	0.865 ± 0.1	0.81 ± 0.041	0.869 ± 0.13	0.822 ± 0.051	0.779 ± 0.12	0.817 ± 0.063
DDX51 (UniProt Q8N8A6)	1.25 ± 0.021	1.38 ± 0.085	1.65 ± 0.15	1.9 ± 0.22	2.05 ± 0.18	2.29 ± 0.27
UniProt Q8IZ81|D6RBS5	1.01 ± 0.11	0.966 ± 0.089	0.958 ± 0.094	0.916 ± 0.12	0.967 ± 0.045	0.958 ± 0.057
TBL3 (UniProt Q12788)	1.15 ± 0.06	1.3 ± 0.04	1.58 ± 0.036	1.59 ± 0.11	1.89 ± 0.1	2.01 ± 0.089
UniProt Q7Z7K6|Q7Z7K6-3	1.08 ± 0.058	1.14 ± 0.19	1.33 ± 0.14	1.47 ± 0.24	1.56 ± 0.23	2.03 ± 0.28
